# Measurements published in PubChem BioAssay (NCATS).
# Results filed as inconclusive are left out. A call without a number means that no potency is given here. Calls of active or inactive are those of the source. The call rests on the fitted dose curve; in most records, active means well fitted curve in the direction sought with a large enough effect; inconclusive means small, poorly fitted or top-dose-only effect, or another doubt; inactive means no such curve, though single readings can be large; an effect the other way counts as inactive or inconclusive.
# Key:
# [1] = tested on: Zika virus NS2B-NS3 protease (unlinked complex); assay: Primary screen GU Rhodamine qHTS for Zika virus inhibitors: Unlinked NS2B-NS3 protease assay (AID 1347159); conditions: Recombinant ZIKV NS2B-NS3 protease, Rhodamine110 substrate fluorescence; series mostly up to 107 µM; further: nearly all actives have a fitted effect of over 60% in size; further: potency means the concentration at half of the fitted maximal effect
# Method in brief: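 A qHTS format was used, with compound concentrations ranging up to 114 microM. Each compound was preincubated with 25 nM NS2B-NS3 protease, and the substrate was then added at 1.5 microM. Curves were fitted with a 4-parameter Hill model.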
# [2] = tested on: Zika virus NS2B-NS3 protease (linked construct); assay: Primary screen NINDS Rhodamine qHTS for Zika virus inhibitors (AID 1347160); conditions: purified NS2B-NS3 protease, Rhodamine110 substrate fluorescence; series mostly up to 57.1 µM; further: nearly all actives have a fitted effect of over 55% in size; further: potency means the concentration at half of the fitted maximal effect
# Method in brief: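 Kinetic fluorescence (Ex 480 nm, Em 540 nm) over 15 min with 1.5 microM Rhodamine110 peptide and 25 nM linked protease.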
# [3] = ZIKV-mCherry secondary qHTS for Zika virus inhibitors (AID 1347158); conditions: Vero cells, ZIKV-mCherry infection imaging, 48-72 h; series mostly up to 49.2 µM; further: potency means the concentration at half of the fitted maximal effect
# Method in brief: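 After overnight seeding at 37 °C, Vero cells receive compound and then ZIKV-mCherry (MOI 1). Following 48-72 h infection, cells are fixed, counterstained with Hoechst, and imaged; percent infected cells is derived from an mCherry intensity cut-off of 450 RFU.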
# [4] = tested on: Zika virus NS2B-NS3 protease (linked); assay: 384 well plate NINDS AMC confirmatory qHTS for Zika virus inhibitors (AID 1347163); conditions: Recombinant NS2B-NS3 protease, Ac-VKTGKR-AMC fluorescence; series mostly up to 1 mM; further: nearly all actives have a fitted effect of over 50% in size; further: potency means the concentration at half of the fitted maximal effect
# Method in brief: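 Linked protease 5/30/60 nM final; cpds up to 1 mM final, ~15 min preinc. Substrate Ac-VKTGKR-AMC 30 microM final. RT, dark, 25 min; FI ex 355/em 460; normalized to no-enzyme/no-inhibitor ctrls.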
# [5] = tested on: Zika virus NS2B-NS3 protease (linked construct); assay: 384 well plate NINDS Rhodamine confirmatory qHTS for Zika virus inhibitors (AID 1347164); conditions: rhodamine-110 peptide substrate fluorescence; series mostly up to 100 µM;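 further: fluorescence from protease cleavage of Ac-LKRR-rhodamine 110 substrate; nearly all actives have a fitted effect of over 65% in size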; further: potency means the concentration at half of the fitted maximal effect
# Method in brief: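 Enzyme (final 5/30/60 nM) + cpd (DMSO), ~15 min; add Ac-LKRR-Rd 10 microM final; 25 min RT, dark; FI ex 485/em 538; normalized to no-enzyme, no-inhibitor ctrls; aprotinin intraplate ctrl.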
# [6] = Vero cells viability qHTS for Zika virus inhibitors (AID 1347167); conditions: cytotoxicity counter-screen (Zika); series mostly up to 45.9 µM
# Text: Avindra Nath, Ph.D., National Institute of Neurological Disorders and Stroke (NINDS), Bethesda, MD
# Radhakrishnan Padmanabhan, Ph.D., Georgetown University (GU), Washington D.C.
# Zika Virus causes congenital defects, including microcephaly and is associated with Guillain-Barre syndrome, eningoencephalitis and myelitis in infected adult. […] Using a target-based approach, we hope to establish a screening paradigm to uncover novel, cell-active NS2B-NS3 protease (Zika Virus) specific inhibitors from NCATS' collection of small molecules using qHTS.
# Four assay panel was created to identify potential Zika Virus inhibitors. Namely, (1) GU unlinked NS2B-NS3 AMC tagged protease qHTS, (2) GU unlinked NS2B-NS3 Rhodamine tagged protease qHTS, (3) NINDS linked NS2B-NS3 AMC tagged protease qHTS, (4) NINDS linked NS2B-NS3 Rhodamine tagged protease qHTS. Identified inhibitors were screened against the Vero and HepG2 cell viability assays using CellTiter Glo to exclude cytotoxic compounds.
# Early Translation Branch (ETB)
# National Center for Advancing Translational Sciences (NCATS), Rockville, MD
# National Institute of Health (NIH), Bethesda, Maryland
# Vero and HepG2 Cell Viability Assay:
# Vero and HepG2 cell cytotoxicity were determined using a luminescent readout with CellTiter Glo reagent (Promega, Madison, WI), which is based on measuring the ATP content within cells. Briefly, 4 microL of Vero or HepG2 cells at 2.5 x 10^5 cells/mL in DMEM containing 4% FBS were dispensed into 1536-well solid bottom tissue treated white plate using a Multidrop Combi dispenser (Thermo Scientific). Plates were incubated at 37 degrees C, 95% humidity, and 5% CO2 overnight to allow for cell attachment. Compounds were dissolved in DMSO at different concentrations and transferred via pintool (Wako Automation), for a final concentration of 0.029 µM - 57 microM. Plates were again incubated for 24 to 48 hours, followed by a 2 microL addition of CellTiter Glo. Finally, plates were incubated for 30 minutes at 37 degrees C and 5% CO2 before being read on a ViewLux (Perkin Elmer) for luminescence.
# [7] = HepG2 cells viability qHTS for Zika virus inhibitors (AID 1347168); conditions: Zika counter-screen; series mostly up to 45.9 µM; further: potency means the concentration at half of the fitted maximal effect
# Method in brief: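 Counter-screen for cytotoxicity of hits from NS2B-NS3 protease qHTS. Overnight-attached cells (2.5 x 10^5 cells/mL, DMEM/4% FBS) were dosed in titration, incubated 24 to 48 hours, then assayed by CellTiter Glo.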
# [8] = Tertiary RLuc qRT-PCR qHTS assay for Zika virus inhibitors (AID 1347169); conditions: infected Vero cells, reporter luminescence, 48-72 h; series mostly up to 45.9 µM; further: nearly all actives have a fitted effect of over 55% in size; further: potency means the concentration at half of the fitted maximal effect
# Method in brief: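 Vero, 1,000 cells/well, o/n 37 C; cpd pinned in DMSO; ZIKV-RLuc Cambodian, MOI 1-2, 48-72 h 37 C; live-cell RLuc substrate, lum read at 1-1.5 h.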
# [9] = OV-KATE Cancer Cell Toxicity qHTS against the NCATS CANVASS Library (AID 1347345); conditions: OV-KATE cells viability, CellTiter-Glo luminescence, 72 h; series mostly up to 38.3 µM
# Text: Natural products and their derivatives continue to be wellsprings of nascent therapeutic potential. However, many laboratories have limited resources for biological evaluation, leaving their previously isolated or synthesized compounds largely or completely untested. To address this issue, the Canvass library of natural products was assembled (https://tripod.nih.gov/canvass), in collaboration with academic and industry researchers, for quantitative high-throughput screening (qHTS) across a diverse set of cell-based and biochemical assays. The pure (>85% purity by liquid chromatography/mass spectrometry [LC/MS]) Canvass library of 346 natural products were submitted by 45 academic laboratories and companies around the world. […] The library was formatted into 1536-well plates and evaluated in 50 qHTS (in an 11-pnt concentration series) bioassays with broad scope of disease-relevant mechanisms. The resulting data set from 50 different assays was then systematically analyzed to identify overall trends and specific natural products with interesting biological activities. […]
# Cancer Cell Toxicity protocol for cell lines COV-362, OV-KATE, OV-SAHO, UWB1.289, UWB1.289-WTBRCA1, HEK-293, HPAF-II, Panc-1005, SW1088, or U-118MG. […] Luminescence signal was acquired via the ViewLux plate reader (PerkinElmer) using a clear filter, 2 second exposure and 2x binning settings.
smiles,measurement,setting,value
CCCCOc1ccc(C(=O)Nc2ccc(F)cc2F)cc1,Potency,[1],inactive
same,Potency,[2],inactive
Cc1ccc(-n2[nH]c(C)c(N=Nc3cccc(-c4cccc(C(=O)O)c4)c3O)c2=O)cc1C,Potency,[3],inactive
same,Potency,[4],178 µM (active)
same,Potency,[5],7.94 µM (active)
same,outcome,[6],inactive
same,Potency,[7],inactive
Cn1cc(-c2ccc3ncc(Cc4ccc5ncccc5c4)n3n2)cn1,Potency,[1],inactive
same,Potency,[2],inactive
COc1ccc(S(=O)(=O)Nc2cc(-c3c(O)ccc4ccccc34)c(O)c3ccccc23)cc1,Potency,[3],inactive
same,Potency,[4],31.6 µM (active)
same,Potency,[5],44.7 µM (active)
same,outcome,[6],inactive
COc1ccc(S(=O)(=O)Nc2cccnc2Nc2ccc(O)cc2)cc1,Potency,[1],inactive
same,Potency,[2],inactive
C[C@@H](Cc1cc2c(c(C(N)=O)c1)N(CCCO)CC2)NCCOc1ccccc1OCC(F)(F)F,Potency,[1],inactive
same,Potency,[2],inactive
O=C(Nc1cc2cc[nH]c2cn1)c1ccccc1,Potency,[1],inactive
same,Potency,[2],inactive
CCCCCCCCc1ccc(CCC(N)(CO)CO)cc1,Potency,[3],inactive
same,Potency,[4],70.8 µM (active)
same,Potency,[5],inactive
same,Potency,[7],26.2 µM (active)
same,Potency,[8],16.5 µM (active)
Cn1cnc2c(F)c(Nc3ccc(Br)cc3F)c(C(=O)NOCCO)cc21,Potency,[1],inactive
same,Potency,[2],inactive
CCN(CC)Cc1ccc2cc(COC(=O)Nc3ccc(C(=O)NO)cc3)ccc2c1,Potency,[1],inactive
same,Potency,[2],inactive
C=CC(=O)Nc1ccc2ncnc(Nc3ccc(OCc4cccc(F)c4)c(Cl)c3)c2c1,Potency,[1],44.7 µM (active)
CCOC(=O)[C@@H](N)Cc1ccc(-c2cc(O[C@H](c3ccc(Cl)cc3-n3ccc(C)n3)C(F)(F)F)nc(N)n2)cc1,Potency,[1],44.7 µM (active)
O=C(Nc1ccc(Oc2ccnc3[nH]ccc23)c(F)c1)c1cccn(-c2ccc(F)cc2)c1=O,Potency,[1],inactive
same,Potency,[2],inactive
O=c1c(O)c(-c2ccc(O)c(O)c2)oc2cc(O)ccc12,Potency,[3],inactive
same,Potency,[2],22 µM (active)
same,Potency,[4],inactive
same,Potency,[5],316 µM (active)
same,Potency,[8],inactive
same,outcome,[9],inactive
CC(C)C[C@H](NC(=O)[C@@H](NC(=O)c1cccc(-c2ccccc2)n1)[C@@H](C)O)B(O)O,Potency,[1],inactive
same,Potency,[2],inactive
CC(C)c1cc(C(C)C)c(CC(=O)NS(=O)(=O)Oc2c(C(C)C)cccc2C(C)C)c(C(C)C)c1,Potency,[3],3.16 µM (active)
same,Potency,[1],3.16 µM (active)
same,Potency,[2],3.16 µM (active)
same,Potency,[4],3.16 µM (active)
same,Potency,[5],inactive
same,outcome,[6],inactive
same,Potency,[8],5.87 µM (active)
